ssDAF-12 act: activators of S. stercoralis DAF-12 nuclear receptor. HEK293 ssDAF-12/GRIP1 lit1-tk-luc reporter, luminescence; % of 3 µM dafachronic acid response. activation, % at 6.8 µM. 1% of 370,000 active. AID 652126;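 active = activation above the mean over all tested compounds plus 3 SD, cut at about 0.9% in these data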;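 note: 0% = DMSO-only wells and 100% = 3 µM delta7-dafachronic acid wells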
hcDAF12 agonist: activates DAF-12 receptor from parasite H. contortus | HEK293 hcDAF-12 lit1-tk-luc reporter, luminescence; 0% DMSO, 100% Δ7-dafachronic acid | activation, % at 6.8 µM | 1.4% of 370,000 active | AID 652067;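 active = activation above the mean of all tested compounds plus 3 SD, cut at about 5.5% in these data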;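 note: 100% = response to 3 µM Δ7-dafachronic acid high control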
DAX1 inh-1: DAX1 (NR0B1) inhibition, primary screen; AID 652010; inhibition, % at 6.8 µM; 1.1% of 370,000 active; HEK293T StAR-luciferase reporter, SF-1/DAX-1 repression relief;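 active = inhibition above the mean over all tested compounds plus 3 SD, cut at about 3.6% in these data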;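 note: 0% = DAX-1 cells with DMSO and 100% = cells lacking DAX-1 with DMSO; higher inhibition means more luminescence from relief of DAX-1 repression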
hgDAF12 agonist: hgDAF-12 agonism, primary luciferase screen. activation, % at 6.8 µM. 1.8% of 370,000 active. HEK293 GAL4-hgDAF12 UAS-luciferase reporter, agonist luminescence; normalized to butyrate control;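 active = activation above a cutoff set at the mean of all screened compounds plus 3 SD, cut at about 10% in these data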;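 note: 0% = DMSO wells and 100% = sodium butyrate wells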
DAX1 inh-2: NR0B1 (DAX1) inhibition; 0.99% of 340,000 active; inhibition, % at 6.75 µM; P51843; HEK293 Gal4-DAX1 luciferase reporter, luminescence; AID 504766;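 active = inhibition above the mean over all tested compounds plus 3 SD, cut at about 4.2% in these data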;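 note: 0% = DAX1-transfected cells with DMSO and 100% = empty-vector control cells with DMSO; inhibition shows as a rise in luminescence from relieved DAX1 repression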
Target sequence (P51843 207-470 limits assumed): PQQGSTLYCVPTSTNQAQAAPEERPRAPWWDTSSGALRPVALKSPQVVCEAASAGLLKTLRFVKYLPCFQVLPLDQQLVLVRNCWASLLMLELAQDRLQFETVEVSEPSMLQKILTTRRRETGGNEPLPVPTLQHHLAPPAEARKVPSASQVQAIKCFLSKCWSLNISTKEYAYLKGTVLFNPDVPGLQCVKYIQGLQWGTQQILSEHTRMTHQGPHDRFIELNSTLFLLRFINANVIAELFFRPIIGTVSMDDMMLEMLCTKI
* hit, by the source's call. Sampled rows, rich in hits. Any-hit rate of the full collection: about 4.1%.

Results for O=C(c1cc(COc2ccc(F)cc2Cl)on1)N(Cc1ccncc1)CC1CCCO1 (stereo not drawn) ?
ssDAF-12 act: -2; hcDAF12 agonist: 1; DAX1 inh-1: 0; hgDAF12 agonist: 2; DAX1 inh-2: -1

What do the screens show for `Cc1ccn2cc(-c3cccc(NC(=O)c4cccs4)c3)nc2c1`?
ssDAF-12 act: -1; hcDAF12 agonist: -1; DAX1 inh-1: 0; hgDAF12 agonist: 11*; DAX1 inh-2: 1

Results for Cn1c(=N)n(CC(=O)c2ccc(F)cc2)c2ccccc21 ?
ssDAF-12 act: 1.2*; hcDAF12 agonist: 13*; DAX1 inh-1: 0; hgDAF12 agonist: 11*; DAX1 inh-2: -2

Results for O=C(CSC(=O)c1ccccc1)Nc1ccccc1F ?
ssDAF-12 act: -1; hcDAF12 agonist: -1; DAX1 inh-1: 0; hgDAF12 agonist: 0; DAX1 inh-2: 1

What do the screens show for `Cc1ccc2cc(COC(=O)c3cccc([N+](=O)[O-])c3)c(=O)[nH]c2c1`?
ssDAF-12 act: 0; hcDAF12 agonist: 1; DAX1 inh-1: 1; hgDAF12 agonist: -1; DAX1 inh-2: 4.5*

Results for Cc1cc(C(=O)COC(=O)c2ccc(NC(=O)CC#N)cc2)c(C)n1C1CC1 ?
ssDAF-12 act: -1; hcDAF12 agonist: -1; DAX1 inh-1: 3; hgDAF12 agonist: 4; DAX1 inh-2: 0

Results for CCc1ccc2nc(NC(=O)CN3C(=O)NC4(CCCC4)C3=O)sc2c1 ?
ssDAF-12 act: 1; hcDAF12 agonist: 2; DAX1 inh-1: 1; hgDAF12 agonist: 11*; DAX1 inh-2: 0

What do the screens show for `CCCCCCCCN1C(=O)[C@H](CC(=O)NCCC(C)C)C[C@@]2(C(=O)OCC)CCC=C12`?
ssDAF-12 act: -1; hcDAF12 agonist: -3; DAX1 inh-1: 0; hgDAF12 agonist: 0

How did O=C(COc1ccc([N+](=O)[O-])cc1Cl)N1CCc2ccccc21 do in these assays?
ssDAF-12 act: 1; hcDAF12 agonist: 5; DAX1 inh-1: 4.4*; hgDAF12 agonist: 9; DAX1 inh-2: 1

How did CC(=O)c1ccc(CCCC(=O)O)cc1 do in these assays?
ssDAF-12 act: -1; hcDAF12 agonist: 2; DAX1 inh-1: 0; hgDAF12 agonist: -2; DAX1 inh-2: 4.9*

How did Cc1cc(-c2nc3ccccc3o2)c2ccccc2n1 do in these assays?
ssDAF-12 act: 1.2*; hcDAF12 agonist: 2; DAX1 inh-1: -1; hgDAF12 agonist: 1; DAX1 inh-2: 1

What do the screens show for `Cc1cccc(C2N=C(N)Nc3nc4ccccc4n32)c1` (stereo not drawn)?
ssDAF-12 act: -1; hcDAF12 agonist: 1; DAX1 inh-1: 0; hgDAF12 agonist: 0; DAX1 inh-2: 4.8*

How did CCn1c(/C=C/c2ccc(O)c(O)c2)nc2ccccc2c1=O do in these assays?
ssDAF-12 act: -2; hcDAF12 agonist: -1; DAX1 inh-1: -1; hgDAF12 agonist: -2; DAX1 inh-2: 1

How did Cc1cccc(NC(=O)Cn2nnc3ccccc32)c1 do in these assays?
ssDAF-12 act: 0; hcDAF12 agonist: 3; DAX1 inh-1: 3; hgDAF12 agonist: 9; DAX1 inh-2: 4.7*

Results for CCC1CCCCN1CCCNC(=O)c1ccc2nc(N3CCCCC3)sc2c1 (stereo not drawn) ?
ssDAF-12 act: 1; hcDAF12 agonist: 5.6*; DAX1 inh-1: 2; hgDAF12 agonist: 11*; DAX1 inh-2: 1

Results for C#CCN(C1CC1)S(=O)(=O)c1ccccc1Br ?
ssDAF-12 act: 0; hcDAF12 agonist: -3; DAX1 inh-1: 0; hgDAF12 agonist: 0

What do the screens show for `CCCN1CCN(CCCNC(=O)c2ccc3nc(N4CCCCC4)sc3c2)CC1`?
ssDAF-12 act: -1; hcDAF12 agonist: 3; DAX1 inh-1: 4.4*; hgDAF12 agonist: 7; DAX1 inh-2: 2

How did CCCC(=O)N1CCN(S(=O)(=O)c2cc(Cl)ccc2OC)CC1 do in these assays?
ssDAF-12 act: -1; hcDAF12 agonist: -1; DAX1 inh-1: 0; hgDAF12 agonist: 1; DAX1 inh-2: 1

What do the screens show for `O=C(NCCc1c[nH]c2ccccc12)c1ccc(Sc2ccccc2Cl)c([N+](=O)[O-])c1`?
ssDAF-12 act: -1; hcDAF12 agonist: 3; DAX1 inh-1: 0; hgDAF12 agonist: 2

What do the screens show for `COc1cccc(CCc2nnc(CCC(=O)N3CCCC3c3nccs3)o2)c1` (stereo not drawn)?
ssDAF-12 act: -2; hcDAF12 agonist: -1; DAX1 inh-1: 0; hgDAF12 agonist: -2; DAX1 inh-2: 4.2*

Results for O=C1C[C@@H]2CCN3C(=O)CCC[C@@H]([C@H]23)[C@@H]1Cc1ccccc1 ?
ssDAF-12 act: -1; hcDAF12 agonist: -1; DAX1 inh-1: 3.9*; hgDAF12 agonist: -1; DAX1 inh-2: -1

What do the screens show for `COC(=O)CCC(=O)c1oc2ccccc2c1NC(=O)CCCN1C(=O)c2ccccc2C1=O`?
ssDAF-12 act: -1; hcDAF12 agonist: 0; DAX1 inh-1: 1; hgDAF12 agonist: 0; DAX1 inh-2: 0

How did Fc1ccccc1Cn1ccc2ccc(-c3ccc4ccn(Cc5ccccc5)c4c3)cc21 do in these assays?
ssDAF-12 act: -1; hcDAF12 agonist: 0; DAX1 inh-1: 2; hgDAF12 agonist: 2

Results for COc1cc(C(C(=O)Nc2c(C)cccc2C)N(C)C(=O)c2ccc(-n3cnnn3)cc2)ccc1O (stereo not drawn) ?
ssDAF-12 act: 0; hcDAF12 agonist: 1; DAX1 inh-1: 0; hgDAF12 agonist: 5; DAX1 inh-2: -1

Results for O=c1nc(Nc2ccccc2)oc2ccccc12 ?
ssDAF-12 act: 0; hcDAF12 agonist: 4; DAX1 inh-1: 1; hgDAF12 agonist: 8; DAX1 inh-2: 5.8*

What do the screens show for `Cc1cc(NCc2ccccn2)n2ncc(-c3ccc(Cl)cc3)c2n1`?
ssDAF-12 act: -1; hcDAF12 agonist: 3; DAX1 inh-1: 1; hgDAF12 agonist: 9

Results for Cn1c(=O)n(C)c2cc(/C=N/NC(=O)c3ccc(Cl)cc3)ccc21 ?
ssDAF-12 act: -1; hcDAF12 agonist: 0; DAX1 inh-1: 0; hgDAF12 agonist: 1; DAX1 inh-2: 4.6*

Results for COc1ccc2c(c1OC)C(=O)N1C2SC(C)(C)[C@H]1C(=O)NCC(C)C (stereo partly drawn) ?
ssDAF-12 act: -1; hcDAF12 agonist: -2; DAX1 inh-1: 0; hgDAF12 agonist: 1; DAX1 inh-2: -1

What do the screens show for `CC(=O)Nc1c(-c2ccc(C(F)(F)F)cc2)nc2ncccn12`?
ssDAF-12 act: 0; hcDAF12 agonist: 0; DAX1 inh-1: -1; hgDAF12 agonist: 1

Results for O=c1[nH]c2cccnc2c2ccsc12 ?
ssDAF-12 act: 0; hcDAF12 agonist: 0; DAX1 inh-1: 0; hgDAF12 agonist: -2; DAX1 inh-2: 5.9*

Source: PubChem
